Target: PRPF8 (UniProt Q6P2Q9)
Assay: log2 ratio of Biotin-Ahx-Ub-VS probe labelling (fragment/DMSO); higher = less target engagement (more negative = stronger competition), active = hit call of the paper (q ≤ 0.05, log2 ratio ≤ -1)
Settings: compound concentration: 200 uM; treatment time: 3 h
Procedure, shortened: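 HEK293T lysate (495 µg per sample, in Tris/CHAPS/IGEPAL buffer with protease inhibitors) was treated in triplicate with fragment at 200 µM or with DMSO for 3 h. It was then treated with Biotin-Ahx-Ub-VS (0.5 µM final) for 1 h. Labelled DUBs were NeutrAvidin-enriched, digested with LysC and trypsin, and run by diaPASEF LC-MS/MS. Spectronaut label-free quantities were global-median-normalised. Values are average log2 ratios fragment/DMSO by unpaired t-test, using proteins with ≥2 unique peptides.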

log2 ratio of Biotin-Ahx-Ub-VS probe labelling, inactive:
COc1cc(Cl)c(C)cc1NC(=O)CCl -0.193
Cl.O=C(CCl)N1CCN(Cc2ccccc2)CC1 -0.0463
Cc1nc(CN2CCN(C(=O)CCl)CC2)cs1 0.211
O=C(CCl)Nc1cc(Cl)ccc1C(=O)O -0.2
CN(C(=O)CCl)c1nc2ccccc2s1 0.183
O=C(CCl)NCCc1cccc2ccccc12 0.117
CCCn1nccc1NC(=O)CCl 0.193
CNC(=O)C1CCN(C(=O)CCl)CC1 -0.218
O=C(CCl)N1CCOC(c2cccc(F)c2)C1 (stereo not given) -0.107
Cc1c(C#N)c(NC(=O)CCl)n(Cc2ccco2)c1C 0.194
O=C(CCl)N1CCC(C(=O)N2CCCCCC2)CC1 0.0601
CN1C(=O)c2ccc(NC(=O)CCl)cc2C1=O 0.154
C[C@H]1CN(C(=O)CCl)CCN1C(=O)c1cnn(C)c1.Cl 0.144
CC1(NC(=O)CCl)CCS(=O)(=O)C1 (stereo not given) -0.0055
O=C(CCl)NCc1ccc(Cl)cc1 0.0877
O=C(CCl)Nc1ccc(N2CCCC2=O)cc1 0.162
Cc1ncsc1CCNC(=O)CCl 0.116
Cc1cccc(C)c1NC(=O)CCl -0.0544
Cc1cccc(C(CNC(=O)CCl)N2CCOCC2)c1.Cl (stereo not given) -0.0193
Cc1cccc(NC(=O)CCl)c1C 0.0787
Cc1cc(C2CCCN2C(=O)CCl)nn1C.Cl (stereo not given) 0.0171
O=C(CCl)N1CCCC2CCCCC21 (stereo not given) 0.0617
Cc1cccc(N2CCC(NC(=O)CCl)C2=O)c1 (stereo not given) -0.232
CC(O)CC1CCN(C(=O)CCl)CC1 (stereo not given) 0.0532
Cc1nc(CC2CCN(C(=O)CCl)CC2)no1 -0.314
CC1Cc2ccccc2N1C(=O)CCl (stereo not given) -0.117
O=C(CCl)Nc1cccc(C(=O)N2CCSCC2)c1 -0.00865
Cl.O=C(CCl)N1CCc2ncncc2C1 0.0782
NC(=O)C(Cc1ccccc1)NC(=O)CCl (stereo not given) -0.0593
CC(NC(=O)CCl)c1csc(-c2ccccc2)n1.Cl (stereo not given) -0.0372
Cc1ccc(CC(NC(=O)CCl)c2ccccn2)cc1.Cl (stereo not given) 0.0556
O=C(CCl)N[C@H]1CCS(=O)(=O)c2ccccc21 0.0359
O=C(CCl)NCC(=O)N1CCCC1 -0.0276
CC(C)n1nccc1NC(=O)CCl -0.0737
Cc1cc(CC(C)NC(=O)CCl)n[nH]1 (stereo not given) -0.109

Reference: the supplement of paper PMC11732987, “Enantioselective OTUD7B fragment discovery through chemoproteomics screening and high-throughput optimisation” (Communications Chemistry, 2025)
